Results on seven compounds are retold here after PubChem BioAssay (NCATS).

A short description of test [1]: Cell Viability - NIH 3T3 (AID 541).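 For activity change, negative = cytotoxicity: plate controls were DMSO alone for no effect and tamoxifen positive control for full effect.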 Note: nearly all actives have a fitted effect of over 25% in size. Note: potency is the fitted concentration of half-maximal effect. The conditions noted are these: NIH 3T3 cell viability, qHTS; activity change, negative = cytotoxicity: at 92.2 µM (top of the series). In a few lines: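 NIH 3T3 mouse embryo fibroblasts (1000 cells/well) were plated in complete medium and treated with compound for 40 hr at 37 °C. Viability was read as intracellular ATP by CellTiter-Glo luminescence; AC50 values came from Hill-equation fits of concentration-response data.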
A general note: In qHTS, concentration-response curves come from the screen itself.

The nature of test [2]: Cell Viability - HUV-EC-C (AID 542). For activity change, negative = cytotoxicity: % is set by controls: 0 for no effect and ±100 for the full control effect. Note: nearly all actives have a fitted effect of over 35% in size. Note: potency is the fitted concentration of half-maximal effect. In a few lines: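 HUV-EC-C normal human vascular endothelial cells, 1000 cells/well, pre-incubated 5 hr at 37 °C, then exposed to compounds for 40 hr at 37 °C in complete medium. Viability measured as intracellular ATP by CellTiter-Glo luminescence; AC50 from Hill fits.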
A short description of test [3]: Cellular Toxicity (caspase-3) Jurkat (AID 655).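 Note: cells exposed to compound for 16 h at 37 °C before reading.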 Note: potency is the fitted concentration of half-maximal effect. The conditions noted are these: Jurkat caspase-3 activation, luminescence; caspase-3 activation: at 92.2 µM (top of the series), DMSO = 0%, tamoxifen = 100%. In a few lines: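 5000 Jurkat cells/well; compound 16 hr, 37 °C; Caspase-Glo 3/7 added, 20 min RT; luminescence read. Norm: DMSO = 0%, tamoxifen 100 uM = 100%. AC50, Hill model.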

A short description of test [4]: Cellular Toxicity (caspase-3) SHSY5Y (AID 657). Note: potency is the fitted concentration of half-maximal effect. In a few lines:
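qHTS, SH-SY5Y, 1500 cells/well, 5 h pre-incubation 37 °C; compound 16 h 37 °C; Caspase-Glo 3/7 1 h RT; luminescence. Norm.: DMSO = 0, 10 uM staurosporine = 100%. Hill fit → AC50.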

The nature of test [5]: Cellular Toxicity (caspase-3) MRC-5 (AID 659).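 Note: 0% = DMSO basal and 100% = 10 µM staurosporine.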 In a few lines: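 Concentration-dependent caspase 3/7 activation is measured in human normal lung fibroblasts (MRC-5) following 16-hour treatment. AC50 values come from standard Hill-equation modeling of luminescence normalized to DMSO and 10 uM staurosporine.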
The nature of test [6]: Cellular Toxicity (caspase-3) H-4-II-E (AID 663).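 Note: cells exposed to compound for 16 hr before readout.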 The conditions noted are these: H-4-II-E rat hepatoma; Potency: caspase-3 activation; caspase-3 activation: at 92.2 µM (top of the series), scaled: DMSO 0%, 100 µM tamoxifen 100%. The method, boiled down: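 Apoptosis induction is scored as increased luminescence from caspase 3/7 substrate cleavage in rat hepatoma H-4-II-E cells exposed to compound for 16 hr. Activity is scaled between DMSO and 100 uM tamoxifen.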

Test [7] is described as follows: MultiTox-Fluor Cytotoxicity Assay - LYMP1-001 - Live Cells (AID 947).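 For activity change, negative = cytotoxicity: 0% = DMSO only and full inhibition = tetraoctylammonium bromide control.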 Note: potency is the fitted concentration of half-maximal effect.
Test [8] in a line: Cell Viability - LYMP1-002 - Assay at 16 hr (AID 948).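 For activity change, negative = cytotoxicity: 0% = DMSO alone and full effect = 92 µM tetraoctylammonium bromide.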 Note: potency is the fitted concentration of half-maximal effect. In a few lines: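 Seed 2500 LYMP1-002 cells per well in complete medium and hold 5 hr at 37 C. Add compound across a concentration series and incubate 16 hr at 37 C. Add CellTiter-Glo, wait 30 min at room temperature, read luminescence.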
Test [9] in a line: MultiTox-Fluor Cytotoxicity Assay - LYMP1-002 - Dead Cells (AID 960). Note: nearly all actives have a fitted effect of over 60% in size. Note: potency is the fitted concentration of half-maximal effect. In a few lines:
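Human lymphoblastoid cells (LYMP1-002), 2500/well in complete medium, were exposed to compounds for 16 hr at 37 C. Dead-cell protease activity was read as bis-AAF-R110 fluorescence (Ex/Em 485/520), normalized to DMSO and 15 uM tetraoctylammonium bromide; AC50 from Hill fits.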

The nature of test [10]: Cell Viability - LYMP2-005 (AID 967). Note: potency is the fitted concentration of half-maximal effect. The method, boiled down: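 Acute cytotoxicity is scored as a concentration-dependent drop in intracellular ATP in human lymphoblastoid LYMP2-005 cells after 24 h compound treatment. ATP is quantified by luciferase luminescence, and AC50 is derived by Hill-equation modelling.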
Test [11] in a line: Cell Viability - LYMP2-026 (AID 989). Note: nearly all actives have a fitted effect of over 50% in size. Note: potency is the fitted concentration of half-maximal effect. The method, boiled down: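 Human lymphoblastoid cells (2500/well) in complete medium were preincubated 5 hr at 37 C, then exposed to compounds for 24 hr at 37 C. Cellular ATP was read by CellTiter-Glo luminescence; AC50 from Hill-equation fits of concentration-response data.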
Test [12] deals with Thyroid hormone receptor beta (Homo sapiens) (UniProt P10828). In words: qHTS assay for small molecule agonists of thyroid hormone receptor beta signaling (AID 588545; calls by dose curve;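 note: 0% = DMSO only and 100% = 10 nM T3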). In a few lines:
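Efficacy and EC50 values derive from Hill fits of qHTS titration data, normalized to 10 nM T3 and DMSO-only wells. HEK 293 reporter cells were stimulated for 18 hrs at 37 C, with beta-lactamase activity measured by CCF4 fluorescence.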

The nature of test [13]: qHTS assay for small molecule disruptors of the mitochondrial membrane potential - 1 hr assay (AID 651754; calls by dose curve; note: nearly all actives have a fitted effect of over 35% in size; note: potency is the fitted concentration of half-maximal effect). In a few lines: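 HepG2 cells, attached overnight at 37C, were exposed to compound or DMSO vehicle for 1 hr at 37C, 5% CO2, then stained with Mito-MPS dye for 30 min. Red aggregate versus green monomer fluorescence reports membrane potential.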
Test [14] has as its target Tumor necrosis factor (Homo sapiens) (UniProt P01375). Kind of test: qHTS assay to identify small molecules that stimulate Tumor Necrosis Factor-alpha (TNF-alpha) secretion (AID 651757; active = well fitted curve in the direction sought with a large enough effect in the signal ratio; the % refers to the signal ratio; note: 0% is about no effect). The method, boiled down: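 THP-1 cells were exposed to compounds for 17 hrs at 37 C, after which secreted TNF-alpha was measured by homogeneous HTRF (TR-FRET) using cryptate- and XL665-labeled anti-TNF-alpha antibodies, read after 3 hr at room temperature.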

The target in test [15] is Nuclear receptor ROR-gamma (Homo sapiens) (UniProt P51449). Kind of test: qHTS assay for small molecule antagonists of the retinoid-related orphan receptor gamma (ROR-gamma) signaling pathway (AID 651802). Note: nearly all actives have a fitted effect of over 60% in size. Note: potency is the fitted concentration of half-maximal effect. The method, boiled down: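 CHO cells carrying TET-inducible ROR-gamma and an ROR response element–luciferase reporter were exposed to compound, then induced with doxycycline. After 16hr at 37C, luminescence was read; lower signal indicates antagonism.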

Test [16] is described as follows: qHTS assay for small molecule agonists of the antioxidant response element (ARE) signaling pathway measured by Nrf2-dependant transcriptional activity (AID 720636; active = well fitted curve in the direction sought with a large enough effect in the repeat runs; an effect the other way counts as inactive or inconclusive;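 note: HepG2 cells with an ARE-driven luciferase reporter; % of control where 0% means no effect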). The method, boiled down: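 In HepG2 cells engineered with an Nrf2-responsive luciferase gene, ARE induction was quantified as luminescence after 16 hr compound treatment at 37 C.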
Test [17] in a line: qHTS assay for small molecule antagonists of the retinoid-related orphan receptor gamma (ROR-gamma) signaling pathway - cell viability counter screen (AID 720652; active = well fitted curve in the direction sought with a large enough effect in the repeat runs; an effect the other way counts as inactive or inconclusive;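 note: compound exposure lasted 16 hr before ATP read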; note: potency is the fitted concentration of half-maximal effect; for activity change, negative = cytotoxicity: % is set by controls: 0 for no effect and ±100 for the full control effect). The method, boiled down: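 Counter screen in CHO cells carrying TET-inducible ROR-gamma and an ROR response element-luciferase reporter; cells plated 5 hr, compound pinned, doxycycline added, then 16 hr at 37 C. Viability read as intracellular ATP by CellTiter-Glo luminescence.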

In test [18] the target is Nuclear receptor subfamily 1 group I member 2 (Rattus norvegicus) (UniProt Q9R1A7). Kind of test: qHTS assay for small molecule activators of the rat pregnane X receptor (rPXR) signaling pathway (AID 651751; call rule not given here; note: 0% is about no effect). The conditions noted are these: rPXR reporter cells, luciferase (One-Glo), 24 h.
Test [19] is described as follows: qHTS assay for small molecule activators of the human pregnane X receptor (PXR) signaling pathway (AID 720659; call rule not given here; note: 0% is about no effect).
Test [20] has as its target Voltage-gated inwardly rectifying potassium channel KCNH2 (Homo sapiens) (UniProt Q12809). In words: qHTS Assay for Small Molecule Inhibitors of the Human hERG Channel Activity (AID 588834).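 Note: lower thallium flux fluorescence means stronger hERG block; nearly all actives have a fitted effect of over 50% in size.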 Note: potency is the fitted concentration of half-maximal effect. The method, boiled down: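 hERG-BacMam U2OS, 2000 cells/well; 0.7X FluxOR loading 1 hr RT dark; cpd ~10 min 37 °C; stim buffer; FDSS fluorescence 2 min @ 1 s; AC50 Hill fit.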

“And” between values parts separate entries of the source, which are not always exact repeats. Equal entries are not always repeated. A number with no mark means an inactive call. Inconclusive results are not listed. The source made the active and inactive calls. Unless noted, calls come from the whole dose curve; as a rule, active = well fitted curve in the direction sought with a large enough effect; inconclusive = small, poorly fitted or top-dose-only effect, or another doubt; inactive = no such curve, though single readings can be large; an effect the other way counts as inactive or inconclusive.

Sequence of Tumor necrosis factor (Homo sapiens) (P01375 whole entry, looked up): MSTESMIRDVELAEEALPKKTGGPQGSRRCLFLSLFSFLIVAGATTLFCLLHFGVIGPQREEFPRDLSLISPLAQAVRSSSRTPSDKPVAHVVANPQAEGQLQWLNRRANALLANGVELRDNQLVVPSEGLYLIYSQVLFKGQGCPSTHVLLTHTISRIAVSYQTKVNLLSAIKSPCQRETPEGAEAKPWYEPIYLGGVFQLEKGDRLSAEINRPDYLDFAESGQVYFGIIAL
Sequence of Thyroid hormone receptor beta (Homo sapiens) (P10828 whole entry, looked up): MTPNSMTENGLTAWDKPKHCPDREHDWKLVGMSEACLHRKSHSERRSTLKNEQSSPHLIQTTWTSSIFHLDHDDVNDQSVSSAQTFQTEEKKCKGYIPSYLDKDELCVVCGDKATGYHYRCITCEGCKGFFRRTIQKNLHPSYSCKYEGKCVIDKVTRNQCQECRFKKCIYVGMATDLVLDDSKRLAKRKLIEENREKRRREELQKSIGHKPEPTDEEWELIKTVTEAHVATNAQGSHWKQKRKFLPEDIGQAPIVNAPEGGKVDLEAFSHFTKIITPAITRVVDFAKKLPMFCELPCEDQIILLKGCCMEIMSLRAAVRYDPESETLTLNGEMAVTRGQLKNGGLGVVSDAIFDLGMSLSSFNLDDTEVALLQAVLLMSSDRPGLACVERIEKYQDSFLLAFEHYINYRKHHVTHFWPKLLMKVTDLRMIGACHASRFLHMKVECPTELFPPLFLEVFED
Sequence of Voltage-gated inwardly rectifying potassium channel KCNH2 (Homo sapiens) (Q12809 whole entry, looked up): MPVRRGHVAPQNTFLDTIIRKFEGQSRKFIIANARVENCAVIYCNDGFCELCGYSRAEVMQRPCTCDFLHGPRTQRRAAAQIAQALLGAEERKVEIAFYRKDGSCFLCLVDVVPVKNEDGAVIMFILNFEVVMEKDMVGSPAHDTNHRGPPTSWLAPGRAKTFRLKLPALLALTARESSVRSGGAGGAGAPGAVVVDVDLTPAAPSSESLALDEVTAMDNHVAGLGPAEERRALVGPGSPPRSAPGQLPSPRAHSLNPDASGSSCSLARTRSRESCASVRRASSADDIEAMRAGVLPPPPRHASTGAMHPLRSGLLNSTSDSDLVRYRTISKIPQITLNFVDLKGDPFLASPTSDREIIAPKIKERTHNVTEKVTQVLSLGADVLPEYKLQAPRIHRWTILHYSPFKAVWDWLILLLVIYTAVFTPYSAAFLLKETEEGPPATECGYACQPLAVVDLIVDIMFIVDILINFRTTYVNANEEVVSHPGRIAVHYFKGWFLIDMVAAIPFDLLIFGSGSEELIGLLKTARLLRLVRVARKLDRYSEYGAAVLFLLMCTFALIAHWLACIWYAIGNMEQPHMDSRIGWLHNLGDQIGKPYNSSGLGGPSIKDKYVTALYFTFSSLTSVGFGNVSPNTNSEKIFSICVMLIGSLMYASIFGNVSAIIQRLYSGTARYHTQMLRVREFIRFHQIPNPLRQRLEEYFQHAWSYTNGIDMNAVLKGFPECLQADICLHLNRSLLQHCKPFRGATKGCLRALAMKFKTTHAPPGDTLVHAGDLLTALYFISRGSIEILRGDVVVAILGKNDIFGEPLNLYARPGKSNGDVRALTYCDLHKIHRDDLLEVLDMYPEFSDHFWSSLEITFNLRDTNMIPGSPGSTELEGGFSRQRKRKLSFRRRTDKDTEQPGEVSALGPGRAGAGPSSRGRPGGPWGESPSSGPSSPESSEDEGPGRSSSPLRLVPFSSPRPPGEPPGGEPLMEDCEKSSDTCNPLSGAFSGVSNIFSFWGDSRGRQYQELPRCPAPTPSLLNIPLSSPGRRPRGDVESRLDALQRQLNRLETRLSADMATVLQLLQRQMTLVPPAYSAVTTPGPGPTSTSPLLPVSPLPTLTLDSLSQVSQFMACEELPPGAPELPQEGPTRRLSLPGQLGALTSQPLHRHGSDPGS
Sequence of Nuclear receptor ROR-gamma (Homo sapiens) (P51449 whole entry, looked up): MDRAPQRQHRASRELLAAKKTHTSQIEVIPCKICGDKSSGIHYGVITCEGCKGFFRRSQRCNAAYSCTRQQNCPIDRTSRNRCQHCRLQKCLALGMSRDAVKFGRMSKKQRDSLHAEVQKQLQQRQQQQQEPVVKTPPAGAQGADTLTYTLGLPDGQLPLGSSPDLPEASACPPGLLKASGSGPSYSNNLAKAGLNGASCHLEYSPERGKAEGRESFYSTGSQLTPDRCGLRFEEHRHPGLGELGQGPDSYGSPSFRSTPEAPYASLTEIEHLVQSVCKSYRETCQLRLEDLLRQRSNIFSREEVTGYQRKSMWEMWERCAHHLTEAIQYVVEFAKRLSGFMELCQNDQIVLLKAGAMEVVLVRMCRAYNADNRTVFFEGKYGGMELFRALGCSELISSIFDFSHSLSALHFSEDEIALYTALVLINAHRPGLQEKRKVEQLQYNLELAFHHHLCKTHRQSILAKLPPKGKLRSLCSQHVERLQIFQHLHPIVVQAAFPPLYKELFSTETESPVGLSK
Sequence of Nuclear receptor subfamily 1 group I member 2 (Rattus norvegicus) (Q9R1A7 whole entry, looked up): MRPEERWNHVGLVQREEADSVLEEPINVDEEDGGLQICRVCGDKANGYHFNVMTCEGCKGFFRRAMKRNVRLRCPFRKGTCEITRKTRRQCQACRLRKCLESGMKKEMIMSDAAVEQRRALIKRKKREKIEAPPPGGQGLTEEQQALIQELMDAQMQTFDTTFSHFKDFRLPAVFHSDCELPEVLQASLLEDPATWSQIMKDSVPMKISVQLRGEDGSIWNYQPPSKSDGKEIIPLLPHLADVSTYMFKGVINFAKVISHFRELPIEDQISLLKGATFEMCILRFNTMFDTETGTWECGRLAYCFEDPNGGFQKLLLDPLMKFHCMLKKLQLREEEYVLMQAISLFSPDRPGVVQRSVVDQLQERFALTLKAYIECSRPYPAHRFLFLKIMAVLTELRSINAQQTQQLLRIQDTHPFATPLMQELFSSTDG

As to `CCCCCC/C(C=O)=C\c1ccccc1`, the Potency result in test [1], in [2], in [3], in [4], in test [7] and in test [8] was “inactive” each time. Moreover, the Potency entry in test [9], in [10], in test [11], in test [13], in [15] and in [16] was “inactive” each time. In test [17], the Potency entry was “inactive”. Also, the compound was called inactive in [5], in [12], in test [14] and in [19]. Besides, the caspase-3 activation in test [6] is 0.146%. Further, in test [18], the max response is -2.08%.

In the case of `C=CC(=O)OCC(CO)(COC(=O)C=C)COC(=O)C=C`, the results for the Potency in [1], in test [2] and in test [4] were 2 µM (active), 50.1 µM (active) and 2.51 µM (active), respectively. For the same compound, the caspase-3 activation in test [3] was -6.15% (active). The result in test [12] and in test [14] was inactive. The Potency entry in test [20] was “inactive”. In addition, the max response in [18] is -14.2%.

As to `O=C(/C=C/c1ccc(O)c(O)c1)OC1C[C@](O)(C(=O)O)C[C@@H](O)[C@H]1O` (stereo partly drawn), the Potency entry in test [1], in [2], in test [3], in [4], in test [7] and in [8] was “inactive” each time. The Potency entry in test [9], in test [10], in [11], in test [20], in test [13] and in test [15] was “inactive” each time. Moreover, the Potency entry in [16] and in [17] was “inactive” throughout. Further, the outcome in test [5], in test [12] and in test [19] was inactive. In addition, in test [6], the caspase-3 activation is 0.575% and -0.278%. Besides, the max response in test [18] is -2.65% and 8.84%.

Take `CCCCCCCC[N+](CCCCCCCC)(CCCCCCCC)CCCCCCCC`: the Potency was 3.16 µM (active) in [1]; 12.6 µM (active) in test [2]; 12.6 µM (active) in test [3]; 10 µM (active) in test [7]; 6.31 µM (active) in test [8]; 3.16 µM (active) in [9]. The Potency is 7.94 µM (active) in [10]; 7.94 µM (active) in test [11]; 0.355 µM (active) in [20]; 3.35 µM (active) in [13]; 1.5 µM (active) in [15]; 9.44 µM (active) in test [17]. Besides, the outcome in [14] was inactive. The Potency result in [16] was “inactive”.

In the case of `CN1[C@H]2CC(OC(=O)[C@H](CO)c3ccccc3)C[C@H]1[C@H]1O[C@H]12` (stereo partly drawn), the Potency entry in test [1], in test [2], in test [3], in [4], in test [8] and in test [9] was “inactive” in each case. Also, the Potency result in test [11], in test [13], in [15], in [16] and in [17] was “inactive” each time. Moreover, the call in test [5], in [12], in [14] and in test [19] was inactive. In addition, the caspase-3 activation in test [6] was 0.771% and -1.21%. In addition, the max response in test [18] is -5.42% and 5.83%.

Consider `O=C(OCC(COC(=O)c1ccccc1)(COC(=O)c1ccccc1)COC(=O)c1ccccc1)c1ccccc1`, for which the Potency entry in test [1], in test [2], in test [3], in test [4], in test [7] and in test [8] was “inactive” throughout. For the same compound, the Potency result in [10], in test [11], in test [20], in test [15], in test [16] and in [17] was “inactive” in each case. The call in test [5], in test [14] and in [19] was inactive. Further, the caspase-3 activation in [6] is -0.12%.

In the case of `Cc1cccc(O)c1C`, the Potency result in [1], in test [2], in test [3], in test [4], in test [7] and in test [8] was “inactive” throughout. In addition, the Potency entry in test [9], in [10], in [11], in test [20], in [13] and in test [15] was “inactive” throughout. For the same compound, the Potency entry in [16] and in test [17] was “inactive” each time. Moreover, the call in test [5], in [12], in [14] and in test [19] was inactive. The caspase-3 activation in [6] was 0.768%. Further, in [18], the max response was -0.434%.
